ATXN viability – reduces viability in counter-screen for ATXN expression inhibitors | S2 cells (HEK-293 line with an ATXN2-luciferase reporter) viability, CellTiter-Fluor protease fluorescence, 24 h | Potency, µM (doses to about 56.7 µM), hits mostly cytotoxic | hit rate 0.49% among 400,000; also: nearly all actives have a fitted effect of over 40% in size
ATXN2 expr inh – reduces ATXN2 reporter expression in HEK-293 cells; HEK-293 ATXN2-luciferase reporter, luminescence, 24 h; Potency, µM (top dose mostly 57 µM), for the others: top-dose activity change, negative = inhibition, actives largely listed as inhibitors; hit rate 0.72% among 360,000; also: % is scaled to controls: 0 for no effect and ±100 for the full control effect; nearly all actives have a fitted effect of over 55% in size
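qHTS (up to 57 uM final) was run with 24 h compound exposure of reporter cells at 37 °C. Each well was multiplexed: SteadyGlo luminescence measured ATXN2-luciferase expression after a fluorogenic Gly-Phe-AFC viability readout (25 uM final).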
TGFb inhibitor – blocks TGF-b signaling | HepG2 CAGA-GFP TGF-b/SMAD3 reporter, GFP fluorescence, 18 h; TGF-beta stimulated, 500 pg/mL final | Potency, µM (highest dose often 46.1 µM), for the others: at the top dose activity, negative = inhibition, usual class: inhibitors | hit rate 1.2% among 410,000; also: % is scaled to controls: 0 for no effect and ±100 for the full control effect; nearly all actives have a fitted effect of over 65% in size
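Inhibition was scored as loss of TGF-beta-induced (500 pg/mL final, 18 hours, 37 degrees C) GFP in HEPG2 cells carrying a CAGA-GFP reporter, in DMEM with 1% FBS. Well GFP was summed per cell; Activity was normalised to unstimulated and stimulated DMSO wells, then concentration-response fitting.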
HepG2 tox – counter-screen for TGF-b inhibitors: cytotoxicity in HepG2 cells; HepG2 CAGA-GFP viability, ATP luminescence, 18 h; Potency, µM (series often up to 46.1 µM), for the others: top-dose activity change, negative = cytotoxicity, hits mostly cytotoxic; hit rate 0.76% among 410,000; AID 588856
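HepG2 CAGA-GFP cells (1000/well, DMEM with 1% FBS) received compound, then TGF-beta at 500 pg/mL final, and were incubated 18 hours at 37 degrees C. Viability was read by CellTiter-Glo luminescence. Media-only wells were set as complete cell-killing and DMSO as no toxicity.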
Active calls of the source: *; i = inactive; ? = inconclusive; . = not tested or not shown; ! = repeats disagree; [ ] = remark or other dose. Only some compounds are listed: those with a hit (about 2.3% of all), similar ones and a draw of the others. Calls follow the shape of the dose curve; as a rule, active = well fitted curve in the direction sought with a large enough effect; inconclusive = small, poorly fitted or top-dose-only effect, or another doubt; inactive = no such curve, though single readings can be large; an effect the other way counts as inactive or inconclusive. Potency is read from the fitted curve at half-maximal effect.

SMILES	ATXN viability	ATXN2 expr inh	TGFb inhibitor	HepG2 tox
O=C1c2[nH]nc(-c3ccc(Br)cc3)c2C(c2cccc(O)c2)N1c1ccc(Cl)cc1 (centres undefined)	.	?	7.1µM*	14µM*
CCNC(=S)NNC(=O)c1cc(-c2ccc(OCC)cc2)nc2ccccc12	i	-25%	20%	7.9µM*
Cc1csc(NCC(=O)c2c(C)[nH]c3ccccc23)n1	.	.	-1%	-33%
CCN(CC)CCNC(=O)c1ccc2c(=O)n3nc(Nc4ccccc4OC)sc3nc2c1	?	16µM*	?	-75%
CC1Cc2ccccc2C[N+]1(C)CC(=O)c1cccc([N+](=O)[O-])c1 (centres undefined)	.	.	-17%	-25%
Cc1ccc(-n2nc(C(C)(C)C)cc2NC(=O)Nc2ccc(OCCN3CCOCC3)c3ccccc23)cc1	i	17%	.	.
COc1ccccc1NC(=S)N(Cc1ccc(C)cc1)Cc1ccccn1	i	1%[11.3 µM]	-5%	-17%
O=C(NCCO)c1cn(C2CCCN(Cc3cccc(C(F)(F)F)c3)C2)nn1 (centres undefined)	i	.	.	.
Cc1cccc(OCCn2c(=S)[nH]c3ccccc32)c1	i	8%	-18%	-27%
COc1ccc(-c2nc(CSCC(=O)N3CCN(c4cc(Cl)ccc4C)CC3)c(C)o2)cc1	.	.	18µM*	-34%
Cc1cccc(NC(=O)Cn2c(=O)n(CCCCCC(=O)NCc3ccccc3)c(=O)c3sccc32)c1	22µM*	?	?	-47%
O=S(=O)(c1ccc(F)cc1)N1CCN(c2nc(-c3ccc(F)cc3)nc3cc(Cl)ccc23)CC1	.	.	5%	-13%
Cc1cc(CNC(=O)c2cnn(-c3ncc4c(n3)-c3ccccc3CCC4)c2C2CC2)on1	i	.	.	.
Cc1cccc(C(=O)NCc2nc(-c3cccc(NC(=O)C4CCCN(C)C4)c3)oc2C)n1 (centres undefined)	i	.	.	.
CC1(C)S[C@@H]2[C@H](NC(=O)Cc3ccccc3)C(=O)N2[C@H]1C(=O)O (tested in a mixture with another compound)	i	8%	.	.
CC(=O)Nc1nc(-c2ccc([N+](=O)[O-])cc2)cs1	i	.	-4%	-20%
CCSc1nc2ccccc2n1CC(N)=O	i	0%	40%	9%
CCCCCCCCCC[N+](C)(C)CC/C=C1/c2ccccc2Sc2ccc(Cl)cc21	7.9µM*	.	?	-107%
CC(C)CC(=O)NC(NC(=S)Nc1sc2c(c1C#N)CCCC2)C(Cl)(Cl)Cl (centres undefined)	i	?	16µM*	-42%
COc1ccc(S(=O)(=O)N(C(=O)c2ccncc2)c2ccc3oc4c(c3c2)CCCC4)cc1	?	-23%	11µM*	-59%
CC(C)N1CCc2c(sc(NC(=O)c3ccc4ccccc4c3)c2C(N)=O)C1	i	-23%	7%	11µM*
CN1C(=O)/C(=C2/C=Cc3ccccc3N2CCCS(=O)(=O)O)SC1=S	16µM*	13%	2%	0%
Nc1nccc(-c2ccc3noc(-c4ccc(Cl)cc4)c3c2)n1	.	-18%	.	.
Nc1ccc(C(=O)N/N=C\c2cc(N=Nc3cccc4ccccc34)ccc2O)cc1	?	5.6µM*	-31%	-10%
CCOC(=O)C[n+]1cccc(Br)c1	.	.	-6%	-3%
SMILES	ATXN viability	ATXN2 expr inh	TGFb inhibitor	HepG2 tox
O=C(C[n+]1ccncc1)c1cccc2ccccc12	.	.	-20%	-16%
O=S(=O)(c1ccc2ccccc2c1)N1CCN(c2nc(-c3ccccc3)nc3ccccc23)CC1	.	.	-4%	24%
O=C(Nc1ccccc1N1CCCC1)c1ccc([N+](=O)[O-])o1	?	?	25µM*	-81%
Oc1ccccc1CNCC12CC3CC(CC(C3)C1)C2	i	9%	13%	-17%
Cn1nnnc1Sc1ncnc2scc(-c3cccc4c3sc3ccccc34)c12	?	16µM*	10µM*	-45%
O=C(COc1ccccc1)NCCc1csc(-c2ccc(Cl)cc2)n1	i	-18%	11µM*	-73%
CCCN1CCCc2cc(CN(CCCN3CCOCC3)C(=O)Nc3ccc(OCC)cc3)ccc21	?	-1%	-26%	-6%
COc1ccc(CCNC(=O)c2cnn(-c3nccc(-c4ccco4)n3)c2C)cc1	i	.	.	.
COc1ccc(CC(N)c2csc(NC(=O)Nc3ccccc3-c3ccccc3)n2)cc1 (centres undefined)	.	?	?	16µM*
C=C1C(=O)C23CCC4C(C)(C(=O)OC)CCCC4(C)C2CCC1(O)C3 (centres undefined)	5.3µM*	?	3.2µM*	2.8µM*
NS(=O)(=O)c1ccc(N/N=C/c2cn(-c3ccccc3)nc2-c2cccs2)c([N+](=O)[O-])c1	?	?	?	-61%
CCn1c2ccccc2c2cc([N+](=O)[O-])ccc21	i	-7%	14%	-7%
N#Cc1c(Nc2ccccc2Cl)s[nH]c1=O	i	-11%	0%	-143%
CCOC(=O)C1(C(N)=O)OC1(c1ccc(Cl)cc1)c1ccccc1Cl (centres undefined)	i	0%	-2%	-20%
COc1cc(/C=C/C(=O)c2cccc([N+](=O)[O-])c2)cc(OC)c1OC	?	0%	?	-100%
COc1ccc(/C=N/Nc2cc(C)nc(-n3nc(C)cc3C)n2)c(OC)c1	?	16µM*	?	1%
CCCN(CCC)CCCNC(=O)c1cc2c(-c3ccc(Cl)cc3)nn(C)c2s1	25µM*	?	?	-46%
COc1cc(-c2c(OC)cccc2OC)cc2c1OCCN(C(=O)CCC(=O)c1ccc(F)cc1)C2	i	.	.	.
CSc1nn(Cc2cccc(F)c2)c(N(C(C)=O)C(C)=O)c1S(=O)(=O)c1ccccc1	18µM*	?	?	-52%
c1cn2c(NC3CCCCC3)c(-c3ccc(SC4CCCCC4)cc3)nc2cn1	.	10%	2.8µM*	-1%
COc1ccc(/C=C2\CN(Cc3ccccc3)C/C(=C\c3ccc(OC)c(O)c3)C2=O)cc1O	?	4µM*	5µM*	-64%
Oc1ccc(N=Cc2ccc(OCc3ccccc3)cc2)cc1	?	.	11µM*	-106%
Cc1cc(O)ccc1NS(=O)(=O)c1ccc2c3c(cccc13)C(=O)N2	i	12%	8%	-3%
Fc1ccc(Nc2nc(N3CCOCC3)nc(N3CCOCC3)n2)cc1	i	-9%	-17%	-24%
Cc1ccccc1CN1CCc2cc([N+](=O)[O-])ccc21	i	?	-18%	13µM*
C[C@@H]1[C@H](c2ccccc2)OCCS(=O)(=O)N1Cc1ccccc1Br	.	.	?	7%
Cc1cc(NC(=O)CS(=O)c2cn(Cc3cccc(Cl)c3)c3ccccc23)no1 (centres undefined)	?	?	13µM*	-8%
